Results as given in PubChem BioAssay AID926 (National Center for Advancing Translational Sciences (NCATS), 2007).
Screen size: about 73,000 compounds; about 350 (0.48%) were called active. Not shown: some 17% with an inconclusive outcome. The call rests on the fitted dose curve; in most records, active means well fitted activation curve with a large enough effect in the main read-out, with a control signal flat (not every such curve was filed as active); inconclusive means small, poorly fitted or top-dose-only effect, or a change in a side signal; inactive means no such curve, though single readings can be large or run the other way; reference of the percent scale not stated here. The sample as a whole holds a higher share of actives than the screen did.

Assays:
[1] = qHTS Assay for Agonists of the Thyroid Stimulating Hormone Receptor; conditions: HEK293-CNG-TSHR cells, membrane potential dye, cAMP; measured here: parental cells max response;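 further: the control signal comes from parental cells without the receptor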
How it was run: (§1)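 cAMP rise detected as CNG-channel membrane depolarization by fluorescent dye (emission 590 nm), 30 min after compound, following 60 min dye loading containing 100 uM RO 20-1724 at room temperature. Cells: TSHR/CNG HEK 293, with parental CNG HEK 293 as control.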

[2] = biological target: Thyrotropin receptor (Homo sapiens) (UniProt P16473); test: as above; conditions: HEK293-CNG-TSHR cells (CNG channel as cAMP sensor), membrane potential dye, cAMP; series mostly up to 57.1 µM
How it was run: as §1
Potency means the concentration at half of the fitted maximal effect.

Chain of Thyrotropin receptor (Homo sapiens) (P16473 whole entry, looked up): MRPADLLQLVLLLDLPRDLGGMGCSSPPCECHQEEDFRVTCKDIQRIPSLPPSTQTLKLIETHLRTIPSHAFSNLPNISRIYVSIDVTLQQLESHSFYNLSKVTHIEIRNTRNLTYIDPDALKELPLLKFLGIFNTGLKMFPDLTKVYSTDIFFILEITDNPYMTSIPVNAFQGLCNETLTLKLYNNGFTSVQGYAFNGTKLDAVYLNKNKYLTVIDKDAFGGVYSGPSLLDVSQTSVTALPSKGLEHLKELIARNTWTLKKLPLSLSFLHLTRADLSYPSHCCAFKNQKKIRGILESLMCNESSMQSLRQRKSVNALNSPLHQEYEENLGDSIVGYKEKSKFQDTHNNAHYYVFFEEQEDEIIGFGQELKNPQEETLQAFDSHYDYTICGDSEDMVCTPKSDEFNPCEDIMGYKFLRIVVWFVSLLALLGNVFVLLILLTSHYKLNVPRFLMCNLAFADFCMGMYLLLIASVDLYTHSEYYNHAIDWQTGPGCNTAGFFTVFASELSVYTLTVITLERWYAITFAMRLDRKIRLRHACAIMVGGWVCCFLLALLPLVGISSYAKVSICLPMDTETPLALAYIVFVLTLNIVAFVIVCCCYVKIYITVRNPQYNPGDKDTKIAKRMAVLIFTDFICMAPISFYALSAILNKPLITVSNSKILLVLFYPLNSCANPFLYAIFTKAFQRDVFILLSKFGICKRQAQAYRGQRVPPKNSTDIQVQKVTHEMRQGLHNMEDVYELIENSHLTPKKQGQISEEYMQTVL

Row | SMILES | activation [1] [%] | Potency [2] | activation [2]
1 | O=C(CN(Cc1ccccc1)C(=O)c1ccc2c(c1)OCCO2)NCc1ccc2c(c1)OCO2 | 12.9 | 7.94 µM (active) | 
2 | COc1ccc(S(=O)(=O)Nc2ccc(S(=O)(=O)N3CCCCC3)cc2)cc1OC | -4.42 | inactive | 
3 | CCC[C@@H]1C[C@@]1(CCC)C(NC(=O)c1ccc(-c2ccccc2)cc1)c1cccc(Cl)c1 (stereo partly drawn) | -2.94 | inactive | 
4 | CCNC(=S)NCC | -3.45 | inactive | 
5 | CCOc1cc(/C=N/O)cc(Br)c1OC | 15 |  | 4.51% [at 11.4 µM] (inactive)
6 | CCc1c(C)sc(NC(=O)OC)c1C(=O)N1CCOCC1 | -1.6 | inactive | 
7 | CC(C)c1ccc2c([Si](C)(C)C)c3c(nc2c1)-c1cccc(=O)n1C3 | 2.88 | inactive | 
8 | Cc1ccc(CCn2c3c(c4ccccc42)CN(C)CC3)cn1 | 19.4 | inactive | 
9 | COc1ccc(-c2cc(C(=O)NC(C(=O)O)C(C)C)c(C)o2)cc1OC (stereo not drawn) | 6.63 | inactive | 
10 | CCNCCCNCCCNCCCNCC | -2.31 | inactive | 
11 | Fc1ccc(-c2nnc3sc(-c4ccc5c(c4)OCO5)nn23)cc1 | 23.4 | inactive | 
12 | Cc1nnc(NC(=O)CCC(=O)N2CCC(C)CC2)s1 | 5.36 | inactive | 
13 | Cc1ccc(S(=O)(=O)N2CCCC2C(=O)NCc2ccco2)cc1 (stereo not drawn) | -0.0422 | 12.6 µM (active) | 
14 | CCC1C(C#N)=C(SC)NC2=C1C(=O)CC(C)(C)C2 (stereo not drawn) | 9.37 |  | 4.61% [at 11.4 µM] (inactive)
15 | CNC(=O)c1c(NC(=O)c2ccc(S(=O)(=O)N3CCOCC3)cc2)sc2c1CCC2 | 0.0362 | inactive | 
16 | COC(=O)[C@@]1(Cc2ccc(F)cc2)[C@H]2c3cc(C(=O)N(C)C)n(CCc4c[nH]c5ccc(OC)cc45)c3C[C@H]2CN1C(=O)c1ccccc1 | 3.36 | inactive | 
17 | CCc1cc(=O)oc2cc(OCC(=O)N3CCCc4ccccc43)ccc12 | -4.75 | 25.1 µM (active) | 

Row | SMILES | activation [1] [%] | Potency [2] | activation [2]
18 | O=C(CCCn1c(=O)oc2ccccc21)Nc1cccnc1 | -4.73 | inactive | 
19 | Cc1cc(N=CC2=C(O)CCCC2=O)no1 | 5.56 | inactive | 
20 | CC(=O)OCC1OC(C#Cc2ccccc2Cl)C=CC1OC(C)=O (stereo not drawn) | -0.512 |  | 0.546% [at 11.4 µM] (inactive)
21 | O=C(OCC(COC(=O)c1ccccc1)(COC(=O)c1ccccc1)COC(=O)c1ccccc1)c1ccccc1 | 20 | inactive | 
22 | COc1cccc([C@H]2Oc3ccc(OC)cc3/C(=N\OCC[C@@H]3C=C[C@H](OC(C)=O)[C@H](COC(C)=O)O3)[C@@H]2O)c1 | 1.81 |  | 9.23% [at 11.4 µM] (inactive)
23 | CN1CCCc2cc(C#N)c(=O)[nH]c21 | 7.1 |  | 4.78% [at 11.4 µM] (inactive)
24 | CCn1c(COc2ccc(OC)cc2)nnc1SCC(=O)Nc1cc(OC)ccc1OC | 24.1 | inactive | 
25 | O=C(CCn1c(=O)oc2ccccc21)Nc1ccon1 | 5.04 | inactive | 
26 | CCOc1ccccc1Oc1cn[nH]c1-c1ccc(OC)cc1O | 7.48 | inactive | 
27 | COc1ccc(OC)c(Nc2nc(-c3ccc(O)c(O)c3)cs2)c1 | -4.42 | inactive | 
28 | O=C(c1cccs1)N1CCN(Cc2ccc3c(c2)OCO3)CC1 | -2.72 | inactive | 
29 | C1CCC2OC2C1 (stereo not drawn) | 21.9 | inactive | 
30 | COC(=O)[C@@H]1CC[C@H](C)[C@@H](c2ccc(C)cc2)N1C(=O)c1ccc(/C=N\OC[C@@H](O)COCc2ccco2)cc1 | 44.4 |  | 16.9% [at 11.4 µM] (inactive)
31 | CC1CCN(C(=O)CSc2ccc3nnc(-c4cccc(F)c4)n3n2)CC1 | 0.67 | inactive | 
32 | O=C(O)c1nccnc1C(=O)Nc1ccc(Br)cn1 | 3.73 | inactive | 
33 | CO[C@H]1COC(=O)[C@H](Cc2ccccc2)NC(=O)C/C=C\[C@@H](C)[C@H](OC)COC(=O)C/C=C\[C@@H]1C | 25.1 |  | 10.2% [at 11.4 µM] (inactive)
34 | Cc1noc(C)c1-c1nc(Nc2ccccc2)c2ccccc2n1 | -3.31 | inactive | 
